Only some compounds are listed: those with a hit (about 7.1% of all), similar ones and a draw of the others.
M1 ag: agonists of M1 muscarinic receptor | CHO-M1 cells, Fluo-4 calcium fluorescence, agonist mode; hits give high values | B-score at 10 µM | 64,000 tested, 3% active | AID 626;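 active = fluorescence rise, raw or as B-score row- and column-corrected plate score, outside the 99.7% band of its plate's samples, either direction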
PTK2B oligo ant: Pyk2 (human) oligomerization antagonism | 99,000 tested, 0.83% active | Q14289 | Q293 cells, Pyk2 FERM NanoBiT luminescence; hits give low values | z-score (the deposit names both 25 µM and 10 µM);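 active = Z-score of -3 or lower, scaled per plate to the spread of control and sample wells; inactive = z-score above -3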;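 also: negative z-score means lost luminescence so less FERM oligomerization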
Target sequence (Q14289 whole entry, looked up): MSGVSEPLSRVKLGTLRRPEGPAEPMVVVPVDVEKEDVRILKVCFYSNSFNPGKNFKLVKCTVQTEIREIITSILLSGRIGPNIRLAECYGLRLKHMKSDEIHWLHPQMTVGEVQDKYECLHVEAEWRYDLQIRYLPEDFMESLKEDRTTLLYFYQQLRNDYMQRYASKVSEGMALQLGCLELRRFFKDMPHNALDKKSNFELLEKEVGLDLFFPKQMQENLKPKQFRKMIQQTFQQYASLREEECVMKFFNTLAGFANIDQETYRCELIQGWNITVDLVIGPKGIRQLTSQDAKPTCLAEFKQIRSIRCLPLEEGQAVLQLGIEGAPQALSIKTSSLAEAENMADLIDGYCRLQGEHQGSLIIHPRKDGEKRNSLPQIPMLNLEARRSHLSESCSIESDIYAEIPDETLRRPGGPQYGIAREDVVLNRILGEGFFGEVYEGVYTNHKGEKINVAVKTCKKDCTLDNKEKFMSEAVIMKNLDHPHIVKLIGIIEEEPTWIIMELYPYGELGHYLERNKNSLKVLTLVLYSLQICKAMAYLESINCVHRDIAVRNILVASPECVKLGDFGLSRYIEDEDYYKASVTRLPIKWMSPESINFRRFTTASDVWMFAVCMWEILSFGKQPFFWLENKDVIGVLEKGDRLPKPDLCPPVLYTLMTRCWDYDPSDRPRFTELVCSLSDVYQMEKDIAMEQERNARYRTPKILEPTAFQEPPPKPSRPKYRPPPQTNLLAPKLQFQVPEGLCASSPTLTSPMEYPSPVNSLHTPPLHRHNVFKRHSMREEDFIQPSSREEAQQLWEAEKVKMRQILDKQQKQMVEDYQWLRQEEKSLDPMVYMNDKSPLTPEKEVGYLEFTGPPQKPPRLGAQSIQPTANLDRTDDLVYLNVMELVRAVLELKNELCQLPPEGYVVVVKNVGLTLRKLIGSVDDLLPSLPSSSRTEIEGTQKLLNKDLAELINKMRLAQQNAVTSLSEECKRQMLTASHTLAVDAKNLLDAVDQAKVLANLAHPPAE
M1 antag: M1 muscarinic receptor (rat) antagonism | CHO-M1 cells, Fluo-4 calcium, ACh EC80 antagonist mode; hits give low values | B-score at 10 µM | 64,000 tested, 3.4% active | AID 628;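 active = calcium fluorescence response, raw or row-and-column corrected B-score, differing from the plate sample mean either way at a set confidence level, mostly lower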
Cav32 inh: blocks human Cav3.2 T-type calcium channel | O95180 | Cav3.2-expressing cells, Fluo-4 calcium fluorescence FDSS; hits give low values | B-score at 10 µM | 100,000 tested, 4% active | AID 449739;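 active = single-dose well whose peak fluorescence ratio is a statistical outlier from its plate by either plate-standardised score or position-corrected B-score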
Starred values were filed as active, the others as inactive; . = not tested or not shown.

SMILES	M1 ag	PTK2B oligo ant	M1 antag	Cav32 inh
C=C(C)c1cccc(C(C)(C)NC(=O)N(Cc2ccccc2)Cc2ccco2)c1	.	-1.8	.	.
CCN(C(=O)COC(=O)c1ccc(OCc2c(C)noc2C)cc1)c1ccccc1	.	1.2	.	-0.92
NC(=O)CNC(=O)[C@@H]1CC2(CC(c3ccccc3)=NO2)CN1C(=O)c1ccc(Br)cc1 (some centres undefined)	.	.	.	-0.043
CCc1nnc(NS(=O)(=O)c2ccc(NC(=S)NC(=O)c3ccc(OC)cc3)cc2)s1	.	-0.7	.	.
O=C(CN1CCN(S(=O)(=O)c2ccc(F)cc2)CC1)Nc1ccc(Cl)c(C(F)(F)F)c1	-0.0014	0.04	0.049	.
CCOC(=O)C1(C)/C(=N/Nc2ccccc2Cl)C(=O)C(=O)N1c1ccccc1 (centres undefined)	.	-1.6	.	-4.9*
Cc1sc(NC(=O)C2CCCCC2C(=O)O)c(C(N)=O)c1C (centres undefined)	.	-0.1	.	-4.2*
Cc1ccc(-n2c(Cc3cccn3C)nnc2SCC(=O)Nc2ccc3c(c2)OCO3)cc1	0.54	0.19	0.24	-3.9*
Cc1cc(C)n(Cc2ccc(Cl)cc2Cl)c(=O)c1S(=O)(=O)c1ccccc1	.	-0.75	.	-4.3*
CCOC(=O)c1c(NC(=O)CSc2nnc(Cc3ccccc3)o2)sc(C)c1C	.	0.37	.	-4.5*
Cc1ccc(C(=O)N2CCSCC2)cc1	.	0.97	.	0.8
COc1cccc(NC(=O)COC(=O)CNS(=O)(=O)c2c(F)cccc2F)c1	.	0.51	.	.
CCCCC(=O)Nc1ccc(C(=O)N2CCN(c3ccccc3OC)CC2)cc1	-0.051	-0.09	3.4*	.
O=C(CN(c1ccc(Cl)cc1)S(=O)(=O)c1ccccc1)N/N=C/c1ccco1	.	0.2	.	-6*
O=C(NCCc1ccccc1F)[C@@H]1CSC2c3ccccc3C(=O)N21 (some centres undefined)	-1.4	0.26	-0.15	-8.2*
CCc1ccc2[nH]c(=O)c(CN(Cc3ccccc3)C(=O)Nc3ccccc3OC)cc2c1	.	-2	.	-4.3*
O/N=C(\c1ccc(Cl)cc1Cl)c1ncc(C(F)(F)F)cc1Cl	.	-1.3	.	-6.8*
CC(=O)C1=C(C)NC(SCc2cccc([N+](=O)[O-])c2)=C(C#N)C1c1ccco1 (centres undefined)	.	-0.76	.	.
COc1cccc(-c2nc(N3CC(C)CC(C)C3)c3ccccc3n2)c1O (centres undefined)	-0.95	1	0.19	-0.22
CCCCCCn1c(COc2ccccc2F)nnc1SCC(=O)N1c2ccccc2NC(=O)C1(C)C	.	0.02	.	-5.9*
CCc1ccc(OCc2nnc(SCCN3CCOCC3)n2C)cc1	-0.37	1.5	-0.054	1.1
Nc1cc(-c2ccccc2)nn1Cc1ccc(Cl)cc1	.	-0.59	.	-5.8*
O=C(CCC1COc2ccccc2O1)NCC1COc2ccccc2O1 (centres undefined)	0.039	-0.18	0.0099	-9.6*
CCOC(=O)N1CCN(C(=O)CN(c2ccc(Cl)c(C(F)(F)F)c2)S(C)(=O)=O)CC1	0.064	0.83	-0.17	2.7
COC(=O)C[C@H]1c2cc(F)ccc2S(=O)(=O)N1c1ccc(N(C)C)cc1	.	.	.	1.5
SMILES	M1 ag	PTK2B oligo ant	M1 antag	Cav32 inh
CCc1nnc(NC(=O)CSc2nnc(C3CCCCC3)n2-c2cccc(Cl)c2)s1	.	-1.1	.	-4.3*
Cc1ccc(C2CC(C(F)(F)F)n3ncc(C(=O)NCc4ccco4)c3N2)cc1 (centres undefined)	0.62	0.2	0.0043	-5.8*
CC(=O)C(Sc1nc(-c2ccco2)nc2c1c(=O)n(C)c(=O)n2C)C(=O)N(C)C (centres undefined)	0.31	.	0.22	.
CCOC(=O)c1cc(C#N)c(Oc2ccccc2OC)nc1-c1ccccc1	.	-1.7	.	-0.24
CC(C)(C)[C@H]1C=C(C(=O)NC2CC2)O[C@@H](OCCCCO)C1	.	.	.	0.26
O=c1[nH]c(=O)n(-c2ccccc2)c2c1C(C(F)(F)F)(C(F)(F)F)N=C(CCC1CCCCC1)N2	.	-3.6*	.	.
Cc1ccc2c(c1)C(c1ccccc1)N(C(=O)c1ccc(Br)o1)CC(=O)N2 (centres undefined)	0.58	.	0.75	.
Cc1cc(C)cc(NC(=S)NCc2ccc3c(c2)OCO3)c1	.	0.06	.	-4.8*
N#Cc1nc(Cc2ccccc2)oc1N1CCN(c2ccccc2)CC1	1.2	-0.66	0.32	-4.8*
CCN(C(=S)Nc1ccccc1F)C1CCCCC1	.	0.44	.	-0.52
COc1ccc(-c2csc(Cc3nnc4n3CCCCC4)n2)cc1	0.84	1.6	2.3*	-0.26
Cc1cccc(NC(=O)Cn2c(=O)n(Cc3ccco3)c(=N)c3c4c(sc32)COC(C)(C)C4)c1	0.22	-0.31	1.4	-4.2*
Clc1ccc(Cn2ncc3c(NCc4ccccc4)ncnc32)cc1	.	-1.9	.	-6.9*
CCCCNc1oc(-c2cccs2)nc1S(=O)(=O)c1ccccc1	.	0.21	.	-3.3*
Cc1c(NC(=O)CN2CCN(C(c3ccccc3)c3ccccc3)CC2)c(=O)n(-c2ccccc2)n1C	0.14	-3.5*	-0.37	0.036
Cc1cc(NC(=O)CCCSc2nc(-c3ccco3)cc(C(F)(F)F)n2)n(-c2ccccc2)n1	.	-1.1	.	-4.3*
COc1cc2[nH]c(=O)n(CCC(=O)N3CCN(c4cccc(C)c4C)CC3)c(=O)c2cc1OC	-0.43	0.11	1.1	-1
Cc1ccc(NC(=O)CN2CCC(C(=O)c3ccc(F)cc3)CC2)cc1	.	1.1	.	-5.2*
COc1ccc(-c2nnc(N3CCCCC3)c3ccccc23)cc1	.	-1.4	.	-4.6*
Cc1ccnc(NC(=O)CCC(=O)N(CC(=O)NC2CCCCC2)c2ccc3c(c2)OCO3)c1	-0.016	1.2	-0.41	-4.5*
COc1ccc(/C=N/NC(=O)c2cccc([N+](=O)[O-])c2)cc1OC(=O)c1ccccc1	.	0.14	.	-0.92
Cc1cccc(-c2c3c(=O)n(C)c(=O)n(C)c3c3nnc4ccccc4n23)c1	5.2*	0.39	-0.85	.
CC(C)(C)CC(C)(C)NCC(O)COc1c(F)cc(Br)cc1F (centres undefined)	.	1.2	.	-5.7*
O=S(=O)(c1ccccc1)c1cnn2c(C(F)(F)F)cc(-c3ccc(F)cc3)nc12	.	0.85	.	.
CCN(CC)CCCNC(CC(=O)Nc1cccc([N+](=O)[O-])c1)C(=O)O (centres undefined)	.	2.3	.	.
SMILES	M1 ag	PTK2B oligo ant	M1 antag	Cav32 inh
CCc1cc(C(=O)NNC(=S)Nc2ccccc2C)cs1	.	0.07	.	-0.64
N#C/C(=C/c1ccc(N2CCOCC2)o1)c1nc2ccccc2[nH]1	.	1.4	.	-10*
COc1cc(N/C=C(\C(C)=O)c2ccccc2)cc(OC)c1	.	-0.66	.	-1.4
COc1ccccc1NC(=O)N(Cc1ccco1)Cc1cc2cc(C)cc(C)c2[nH]c1=O	0.91	-0.65	-0.4	-5.1*
O=c1[nH]c(SCc2n[nH]c(=S)n2-c2ccccc2)nc2sc3c(c12)CCC3	.	-1	.	-1.1
CC1(C)Cc2c(c(N3CCOCC3)nc3sc(-c4ccc(C(=O)O)o4)c(N)c23)CO1	-1.7	-0.2	-0.21	0.42
CCO[C@H]1OC(C(=O)NC2CC2)=C[C@@H](C2CC2)[C@@H]1CCCO	.	.	.	0.079
COc1ccc(/C=N/NC(=O)c2cccc([N+](=O)[O-])c2)cc1OC(=O)c1ccc(C)cc1	.	1	.	-5.4*
Cc1ccccc1N(C(=O)Cn1nnc(-c2cccs2)n1)C(C(=O)NCCC(C)C)c1ccco1 (centres undefined)	.	-1.4	.	-3.5*
